An excerpt weighted towards active compounds, which were near 7.3% of everything screened.
p53 reactivator = mutant p53 re-activation in reporter cells. H1299 p53-A138V BP100-luciferase reporter, luminescence, 24 h. Potency, µM (highest dose often 92.2 µM), for inactives: at the highest dose activity change, positive = activation, usual class: activators. hit rate 0.063% among 320,000; further: % of control where 0% means no effect; nearly all actives have a fitted effect of over 45% in size
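H1299 (p53-null), stable ts p53-A138V + BP100-Luc; 1000 cells/well, Opti-MEM/10% FBS; cpd 4 pt, 1:5; 24 h, 37 deg C, 5% CO2; detection reagent 10 min RT; luminescence.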
FLuc counter = firefly luciferase modulation, counter-screen for miR-21 project. AID 588342. hit rate 6.9% among 360,000. Potency, µM (top dose mostly 57.5 µM), without a hit: at the highest dose activity change, negative = inhibition, usual class: inhibitors. purified FLuc, Km substrates, luminescence inhibition;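 further: plate controls were vehicle for no effect and reference inhibitor for full effect; nearly all actives have a fitted effect of over 55% in size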
Target sequence (P08659 whole entry, looked up): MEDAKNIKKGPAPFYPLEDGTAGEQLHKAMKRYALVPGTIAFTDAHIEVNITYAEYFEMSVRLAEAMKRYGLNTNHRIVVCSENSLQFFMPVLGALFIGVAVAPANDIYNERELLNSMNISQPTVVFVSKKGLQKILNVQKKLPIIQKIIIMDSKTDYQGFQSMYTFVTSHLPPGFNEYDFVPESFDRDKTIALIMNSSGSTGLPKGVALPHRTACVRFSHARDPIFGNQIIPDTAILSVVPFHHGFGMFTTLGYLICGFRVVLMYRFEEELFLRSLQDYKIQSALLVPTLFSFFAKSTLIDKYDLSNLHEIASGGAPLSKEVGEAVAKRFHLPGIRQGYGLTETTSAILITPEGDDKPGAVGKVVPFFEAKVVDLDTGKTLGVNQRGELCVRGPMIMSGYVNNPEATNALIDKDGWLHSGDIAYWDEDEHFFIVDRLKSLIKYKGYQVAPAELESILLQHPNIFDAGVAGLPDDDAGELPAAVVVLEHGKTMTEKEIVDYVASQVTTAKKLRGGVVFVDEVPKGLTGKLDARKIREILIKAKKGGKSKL
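Biochemical qHTS of compounds, final roughly 60 µM downward over six points, against 10 nM purified firefly luciferase using Km concentrations of substrates (10 uM D-luciferin, 10 uM ATP) in Tris acetate pH 7.5 buffer; luminescence output.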
Rab9 prom act = activators of Rab9 promoter. Potency, µM (titrated, usually from 9.22 µM), without a hit: top-dose activation, negative = inhibition, most hits filed as activators. AID 485297. Huh7 Rab9 promoter-luciferase reporter, luminescence, 24 h. hit rate 2.8% among 320,000; further: % of control where 0% means no effect; nearly all actives have a fitted effect of over 60% in size
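Using Huh7 cells stably transfected with Rab9 promoter–luciferase, compounds were incubated 24 h at 37 °C, 5% CO2; luciferase luminescence was read 10 min after reagent addition.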
NPC1 prom act = activates the NPC1 promoter; Huh7 NPC1 promoter luciferase reporter, 24 h; Potency, µM (titrated, usually from 9.22 µM), inactives show at the highest dose activation, hits mostly activators; hit rate 2.4% among 320,000; AID 485313; further: % of control where 0% means no effect; nearly all actives have a fitted effect of over 60% in size
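Luciferase expression driven by the NPC1 promoter was measured in stably transfected Huh7 cells after a 24 h compound incubation, using a luciferase reagent and a luminescence read.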
SMN2 splice enh = increases expression of the SMN2 splice variant. HEK293 SMN2-luciferase splicing reporter, luminescence, 30-36 h. Potency, µM (titrated, usually from 46.1 µM), inactives show at the highest dose activity change, positive = activation, most hits filed as activators. hit rate 2.8% among 210,000; further: % of control where 0% means no effect; nearly all actives have a fitted effect of over 55% in size
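HEK293 cells carry an SMN2 […]–luciferase reporter in which exon 7 inclusion puts luciferase in frame. Cells were plated 10-12 h before compound addition, then incubated 30-36 h at 37C. ONE-Glo luminescence was read; sodium butyrate at 4.5 mM final served as control.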
ELG1 genotoxic = inducers of genotoxicity in HEK293T ELG1-luciferase cells. HEK293T ELG1-luciferase reporter, luminescence, 16 h. AID 504466. hit rate 1.3% among 330,000. Potency, µM (top dose mostly 46 µM), for inactives: at the highest dose activity change, positive = activation, usual class: activators; further: % of control where 0% means no effect; nearly all actives have a fitted effect of over 60% in size
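HEK293T cells expressing luciferase-tagged ELG1 were exposed to compound or DMSO vehicle for 16 hr at 37 °C and 5% CO2. Luciferase activity was then measured with ONE-Glo after 30 min at room temperature.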
The depositor's hits bear a star; ? = inconclusive; / = no result shown; [ ] = another dose, or the depositor's remark. The call rests on the fitted dose curve; in most records, active means well fitted curve in the direction sought with a large enough effect; inconclusive means small, poorly fitted or top-dose-only effect, or another doubt; inactive means no such curve, though single readings can be large; an effect the other way counts as inactive or inconclusive. Potency means the concentration at half of the fitted maximal effect.

SMILES	p53 reactivator	FLuc counter	Rab9 prom act	NPC1 prom act	SMN2 splice enh	ELG1 genotoxic
CCOC(=O)c1sc(=NC(=O)c2cccc(C)c2)n(C)c1C	20%	?	2µM*	?	10µM*	?
Cc1ccc(CNC(=O)c2ccc3c(c2)nc2n3CCOC2)cc1	/	2%	/	/	/	/
Cc1cccnc1NC(=O)Nc1cccs1	2%	12µM*	11%	14%	13%	17%
O=C(Nc1ccc2c(c1)OCCO2)c1c(F)c(F)c(F)c(F)c1F	-3%	2%	5%	-1%	-4%	1%
Cc1cc(-c2ccccc2)nc(N2CCC(C(=O)NCc3ccccc3Cl)CC2)n1	?	-15%	14%	22%	28µM*	?
Cn1ccsc1=NC(=O)c1ccccc1OC(F)F	1%	-1%	3%	-2%	/	-3%
Cc1ccc(NC(=O)Cn2cc(C(=O)C3CCCCC3)c3ccccc32)cc1	/	-9%	/	/	-5%	/
Cc1csc(NC(=O)c2cccc(C)c2C)n1	?	15µM*	2.8µM*	3.2µM*	/	?
CC(=O)n1cc(/C=C2/N=C(c3ccccc3)OC2=O)c2ccccc21	-2%	5.4µM*	-1%	-2%	-2%	1%
COc1ccc(NC(=O)CN(C)S(=O)(=O)c2ccc3nc(C)sc3c2)cc1	/	-1%	/	/	/	/
Cc1ccc(C(=O)OCC(=O)N2CCc3ccccc32)cc1	11%	6µM*	?	?	-19%	9%
COC(=O)Nc1nc2ccc(SC(C)C)cc2[nH]1	24%	?	16%	20%	?	5.8µM*
Cc1ccc(C(=O)Nc2nc(C(C)(C)C)cs2)s1	?	5.4µM*	3.2µM*	?	-5%	4.6µM*
COc1ccc(/C=C2\SC(=S)N(CCC(=O)Nc3ccc(C(=O)O)cc3)C2=O)cc1OC	-4%	?	0%	3%	/	-1%
Cc1ccc(NC(=O)C2C3CCCCC32)cc1[N+](=O)[O-] (stereo unspecified)	?	12µM*	?	?	/	?
O=C1N/C(=C\c2ccccc2)c2ccccc21	9%	?	-12%	-11%	?	?
O=C(O)CCn1nc(-c2ccc(F)cc2)cc(Cc2ccccc2)c1=O	-4%	1%	0%	-2%	/	0%
CC1CC1c1ccc(/C=C(\C#N)C(=O)Nc2ccc(Cl)cc2)o1 (stereo unspecified)	?	4.8µM*	3.5µM*	3.5µM*	8.9µM*	?
CNC(=S)Nc1cccc(-c2cnc3ccccc3n2)c1	11%	17µM*	?	?	/	?
CC1N(C)c2cc(NC(=O)c3ccco3)c(P(=O)(Nc3ccc([N+](=O)[O-])cc3)N3CCOCC3)cc2C1(C)C (stereo unspecified)	-1%	6%	-26%	1%	-29%	-13%
Cc1ccc(C2/C(=C(/O)c3cnn(-c4ccccc4)c3C)C(=O)C(=O)N2CCN2CCOCC2)o1 (stereo unspecified)	?	21µM*	2.8µM*	3.5µM*	-52%	5.8µM*
Nc1ccccc1N=Nc1ccccc1N	/	5.4µM*	1.6µM*	1.6µM*	/	?
Cc1ccnc(NC(=S)NC(=O)/C=C/c2ccco2)c1	?	7.6µM*	?	?	?	9.2µM*
O=c1c2oc3ccccc3c2n(Cc2ccc(Cl)cc2)c(=O)n1Cc1ccco1	/	-4%	/	/	/	/
O=C(CSc1nnc(NC(=O)c2ccc(F)cc2)s1)NC1CCCC1	?	2.4µM*	3.5µM*	?	/	?
SMILES	p53 reactivator	FLuc counter	Rab9 prom act	NPC1 prom act	SMN2 splice enh	ELG1 genotoxic
O=C(NC(=O)c1ccc(F)cc1F)Nc1ccc(Cl)cc1	5%	-10%	2.2µM*	?	/	13%
Cc1ccc(-c2csc(NC(=O)c3ccco3)n2)cc1C	5%	8.5µM*	4µM*	2.2µM*	/	?
CC1=C(C(=O)Nc2ccccc2)C(c2cccn2C)n2ncnc2N1 (stereo unspecified)	/	-2%	/	/	/	/
COC(=O)c1ccc(N2CCN(c3ccccc3)CC2)nc1	12%	?	?	?	/	?
CCc1cccc(NC(=O)c2ccc3c(=O)n4c(nc3c2)CCCCC4)c1	2%	13µM*	23%	?	/	-8%
CCn1c(Cc2ccccc2)nnc1SCC(=O)Nc1ccc(N2CCOCC2)c(Cl)c1	15%	15µM*	-2%	11%	-35%	12%
CCCCN(CC)C(=O)c1cc2cc3ccc(OC)cc3nc2o1	?	15µM*	?	?	-5%	4%
O=C(CS(=O)(=O)Cc1ccccc1)N1CCc2ccccc21	22%	-15%	16%	16%	26%	16%
CCOC(=O)Cc1c(C)nc2c(-c3ccc(Cl)cc3)cnn2c1C	-1%	27µM*	-1%	1%	-6%	5%
C/C(=N\NC(=O)COc1ccccc1)c1ccc(O)cc1	8%	?	21%	18%	/	9%
Oc1ccccc1/C=N/N1CCCCC1	8%	24µM*	14%	0%	2%	?
Cc1ccc(-c2nc(CS(=O)(=O)CC(=O)N3CCN(c4cccc(C)c4C)CC3)c(C)o2)cc1	/	-12%	/	/	-15%	/
COc1ccc(OC)c(-c2csc(NC(=O)c3ccc(F)cc3)n2)c1	-56%	11µM*	6%	?	/	7%
CCCC(=O)Nc1ccc(-c2nc3ncccc3o2)cc1	/	13µM*	2µM*	2.2µM*	/	?
COc1ccc(Nc2oc(/C=C/c3cccc(OC)c3)nc2C#N)cc1	/	-16%	/	/	6%	/
CSc1ccc(Nc2nn(-c3ccc(OC(F)(F)F)cc3)nc2C(C)=O)cc1	/	1%	/	/	-9%	/
CC1CCCN(c2nc3c(-c4ccc(Cl)cc4)nnn3c3ccccc23)C1 (stereo unspecified)	/	2%	/	/	9%	/
CCOc1cccc(NC(=O)C2CC(=O)N(C)C(=Nc3ccc(F)cc3)S2)c1 (stereo unspecified)	/	-8%	/	/	/	/
Cc1noc(/C=C/c2ccccn2)c1[N+](=O)[O-]	/	?	-16%	-29%	/	-32%
Cc1ccccc1-c1nnc(-c2cccs2)o1	15%	12µM*	?	18%	20µM*	?
CCOC(=O)C1=C(C)NC(C)=C(C(=O)OCC)C1C(=O)OCC(=O)N1CCc2ccccc21	18%	1%	9%	4%	-4%	18µM*
COc1ccccc1NC(=O)Cn1cnc2sc(C)c(S(=O)(=O)N3CCCCC3)c2c1=O	-1%	3%	-4%	-6%	-8%	6%
Cc1ccccc1CN1CCN(C(=O)c2ccco2)CC1	12%	-17%	14%	16%	/	2%
O=C(Nc1ccccn1)c1ccc([N+](=O)[O-])cc1Cl	17%	?	17%	8%	5%	1%
